A selection: hits, their analogues and other compounds. The true share with any hit is near 5.1%.
ROMK mod – modulates human ROMK potassium channel activity; 2% of 130,000 active; Tet-inducible ROMK, thallium flux fluorescence; actives lie on both sides; B-score at 10 µM; AID 1918;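 active = signal ratio slope over the read window, or its plate-corrected B-score, at least 3 SD from the plate mean, either direction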;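 note: B-score of the F/F0 ratio slope over 7 to 12 s after thallium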
S1P4 antagonist – blocks the human S1P4 receptor | O95977 | inhibition, % at 4.98 µM | 0.26% of 220,000 active | S1P4-expressing cells, antagonist mode, reporter read-out; in the data active = inhibition above about 29%;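 note: 0% = wells stimulated with agonist and 100% = vehicle wells without agonist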
S1P3 antagonist – antagonists of human S1P3 receptor; inhibition, % at 4.98 µM; CHO S1P3 NFAT-BLA reporter, FRET fluorescence, antagonist mode; 0.27% of 170,000 active; Q99500; AID 485;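 active = inhibition above the plate cutoff, the mean inhibition of test wells on that plate plus 3 SD, cut at about 28% in these data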;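 note: cells challenged with S1P at its EC80 of 0.8 µM; blue over green emission ratio from cleaved BLA substrate after 4 h stimulation; 0% = S1P-stimulated wells and 100% = unstimulated DMSO-only wells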
RAM network inh – inhibitors of the yeast RAM network; S. cerevisiae dse1pr::URA3 reporter, 5-FOA growth OD615, 2 d; analog-sensitive cbk1-as2 kinase mutant strain; inhibition, % at 50 µM; 1.8% of 190,000 active; AID 868;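 active = inhibition above a set limit, 3 SD over mean compound inhibition, cut at about 8.4% in these data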;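 note: 0% = DMSO-only wells with no growth and 100% = 10 µM 1-NA-PP1 full growth; inhibition rescues growth on 5-FOA so higher OD means more RAM inhibition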
KCC2 mod – modulators of human KCC2 chloride dependent transport; Q9H2X9; KCC2 cells, thallium flux FluoZin-2 fluorescence; B-score of Tl+ flux slope (higher = more flux/activation; lower = inhibition) at 10 µM; 2.2% of 190,000 active; AID 1456;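 active = thallium flux slope and its plate-corrected score both differing from the plate sample mean at a set confidence after two filtering rounds, in either direction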;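 note: slope of fluorescence scaled to starting intensity during 10 to 20 s after thallium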
Target sequence (Q9H2X9 whole entry, looked up): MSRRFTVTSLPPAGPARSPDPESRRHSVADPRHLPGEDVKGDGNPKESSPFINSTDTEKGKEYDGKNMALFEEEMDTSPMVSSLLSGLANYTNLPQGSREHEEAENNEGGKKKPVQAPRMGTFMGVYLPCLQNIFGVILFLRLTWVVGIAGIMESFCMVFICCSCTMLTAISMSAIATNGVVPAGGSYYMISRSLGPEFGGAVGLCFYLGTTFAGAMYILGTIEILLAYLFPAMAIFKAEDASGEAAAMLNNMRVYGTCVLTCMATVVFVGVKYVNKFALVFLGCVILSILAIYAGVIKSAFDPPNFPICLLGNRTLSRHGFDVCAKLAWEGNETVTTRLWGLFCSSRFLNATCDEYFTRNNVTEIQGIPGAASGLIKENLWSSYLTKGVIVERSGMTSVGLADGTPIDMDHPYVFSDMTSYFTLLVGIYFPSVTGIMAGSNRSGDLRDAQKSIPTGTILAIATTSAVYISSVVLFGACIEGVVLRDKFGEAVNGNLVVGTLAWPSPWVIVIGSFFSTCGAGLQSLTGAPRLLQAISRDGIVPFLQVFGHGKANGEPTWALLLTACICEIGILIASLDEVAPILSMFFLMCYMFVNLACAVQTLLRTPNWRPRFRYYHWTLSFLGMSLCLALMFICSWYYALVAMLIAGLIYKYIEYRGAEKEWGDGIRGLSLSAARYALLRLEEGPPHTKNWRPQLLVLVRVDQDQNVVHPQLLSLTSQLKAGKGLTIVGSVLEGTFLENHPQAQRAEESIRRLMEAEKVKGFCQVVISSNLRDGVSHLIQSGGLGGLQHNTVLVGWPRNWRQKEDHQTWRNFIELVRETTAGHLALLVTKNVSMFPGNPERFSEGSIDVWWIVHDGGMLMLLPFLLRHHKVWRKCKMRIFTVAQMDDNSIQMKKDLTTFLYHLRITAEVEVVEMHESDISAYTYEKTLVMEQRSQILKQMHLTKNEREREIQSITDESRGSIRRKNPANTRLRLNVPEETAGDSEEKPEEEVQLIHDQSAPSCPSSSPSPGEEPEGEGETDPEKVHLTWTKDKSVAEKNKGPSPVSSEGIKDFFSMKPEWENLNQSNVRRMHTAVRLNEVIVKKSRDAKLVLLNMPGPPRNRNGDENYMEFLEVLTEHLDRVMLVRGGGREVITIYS
S1P4 agonist – human S1P4 receptor agonism; O95977; 0.35% of 220,000 active; S1P4-expressing cell line, agonist reporter assay; activation, % at 4.98 µM; in the data active = activation above about 11%;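 note: 0% = DMSO vehicle and 100% = reference agonist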
RAM 5-FOA – restores 5-FOA growth of efflux-deficient yeast. shares compounds with RAM network inh. S. cerevisiae efflux-deficient reporter strain, 5-FOA growth OD615, 2 days. max inhibition, %. 1,200 tested, under 10 active. AID 1305; call rule not given here;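 note: plate controls were vehicle for no effect and reference inhibitor for full effect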
An asterisk follows results filed as active.

Screening CNCC(C)COc1ccccc1OCc1ccccc1 (centres undefined) returned ROMK mod -1.49, S1P4 antagonist -10.8, S1P3 antagonist -7.8, RAM network inh 19.7*, KCC2 mod -1.61, S1P4 agonist -0.1 and RAM 5-FOA 1.5.
For CCCCCCN(C(=O)CCCCCN1C(=O)NC(c2ccc(-c3ccccc3)cc2)C(C(=O)OCc2ccccc2)=C1C)C(C)C(=O)NCCCC (centres undefined) the results were ROMK mod 0.0823, S1P4 antagonist 4.2, S1P3 antagonist -11.4, RAM network inh 28.5*, KCC2 mod 0.733, S1P4 agonist 1.3 and RAM 5-FOA 6.0.
Screening COC(=O)c1c(NC(=O)c2ccccc2)sc(Cc2ccccc2)c1C returned ROMK mod -0.000744, S1P4 antagonist -5.5, RAM network inh 12.0*, S1P4 agonist 2.0 and RAM 5-FOA 5.9.
`Cc1ccc(NC(=O)c2ccc(Nc3c([N+](=O)[O-])cc([N+](=O)[O-])cc3[N+](=O)[O-])cc2)cc1` gave S1P4 antagonist -3.1, S1P3 antagonist 9.7, RAM network inh 6.0, KCC2 mod 0.355 and S1P4 agonist 0.7.
Screening COc1ccccc1C(NC(=O)C1CCCCC1)c1c(O)ccc2ccccc12 (centres undefined) returned S1P4 antagonist -22.9, S1P3 antagonist -6.2, RAM network inh 11.8*, KCC2 mod 0.149, S1P4 agonist 3.3 and RAM 5-FOA 4.9.
`CCN1CCN(c2nc(S(=O)(=O)c3ccc(C)cc3)c(Cl)s2)CC1` gave ROMK mod -0.911, S1P4 antagonist 1.7, S1P3 antagonist -6.2, RAM network inh 1.0, KCC2 mod 0.0132 and S1P4 agonist 1.8.
Screening Fc1ccc(N2CCN(c3nc(-c4ccco4)cc(C(F)(F)F)n3)CC2)cc1 returned ROMK mod -0.0619, S1P4 antagonist -6.3, RAM network inh 14.3*, S1P4 agonist 0.3 and RAM 5-FOA 3.8.
Screening CNC(=S)N1CCc2cc(OC)c(OC)cc2C1COc1ccc(OC)cc1 (centres undefined) returned ROMK mod 1.37, S1P4 antagonist -27.4, S1P3 antagonist 0.9, RAM network inh -0.9, KCC2 mod 0.466 and S1P4 agonist 0.2.
CCCn1c(N)c(C(=O)COc2ccc(Br)cc2F)c(=O)n(C)c1=O was read as ROMK mod 1.16, S1P4 antagonist -33.0, S1P3 antagonist 3.0, RAM network inh 2.7, KCC2 mod -0.36 and S1P4 agonist 1.7.
For CCN(CC)S(=O)(=O)c1cccc(-c2nnc(SCCOc3ccccc3C)o2)c1 the results were S1P4 antagonist -2.7, S1P3 antagonist 34.1, RAM network inh 11.8*, KCC2 mod -1.29, S1P4 agonist -0.3 and RAM 5-FOA 1.5.
`CCCN(CC1CC1)C(=O)COC(=O)c1ccc(CNS(=O)(=O)c2ccc(F)c(Cl)c2)cc1` gave S1P4 antagonist -7.7, S1P3 antagonist 0.8, RAM network inh 11.9*, KCC2 mod -0.00548, S1P4 agonist 0.6 and RAM 5-FOA 1.1.
For Cc1oc(-c2cc(Cl)cc(Cl)c2)cc1C(=O)NCCc1ccccc1 the results were ROMK mod 0.622, S1P4 antagonist -2.5, S1P3 antagonist -12.3, RAM network inh 12.9*, KCC2 mod -1.15, S1P4 agonist -0.7 and RAM 5-FOA 3.3.
`CCOCCCNC(=S)N1CCCN(c2nc3c(C)c(C)ccc3cc2C#N)CC1` gave ROMK mod -1.22, S1P4 antagonist -18.2, S1P3 antagonist -8.3, RAM network inh 21.9*, KCC2 mod -0.696, S1P4 agonist -0.8 and RAM 5-FOA 7.1.
For CCOc1ccc(S(=O)(=O)Nc2nc3ccc(OC)cc3s2)cc1 the results were ROMK mod 0.123, S1P4 antagonist -6.2, RAM network inh 12.2*, KCC2 mod -0.204, S1P4 agonist -2.8 and RAM 5-FOA 2.6.
CC(C)Nc1nnc(SCC(=O)Nc2ccc(F)cc2)s1 was read as S1P4 antagonist 7.0, S1P3 antagonist -6.0, RAM network inh 0.7, KCC2 mod 0.226 and S1P4 agonist 1.0.
For CCN(CC)S(=O)(=O)c1cccc(-c2nnc(SCCOc3ccc(Cl)cc3)o2)c1 the results were S1P4 antagonist -0.3, S1P3 antagonist 2.4, RAM network inh 15.9*, KCC2 mod -0.439, S1P4 agonist 1.4 and RAM 5-FOA 3.1.
For O=C(CSCc1ccc(Br)cc1)NCc1ccccn1 the results were ROMK mod -0.142, S1P4 antagonist -15.1, S1P3 antagonist -12.0, RAM network inh 0.7, KCC2 mod -0.299 and S1P4 agonist 2.6.
Screening C#CCNC(=O)C1=C[C@H](c2ccccc2)[C@@H](CCCO)[C@H](OCC)O1 returned S1P4 antagonist -7.9, S1P3 antagonist -10.8, RAM network inh -0.2, KCC2 mod 1.05 and S1P4 agonist -0.4.
For O=C(/C=C/c1ccc(OCc2ccccc2)c(OCc2ccccc2)c1)c1cccnc1 the results were S1P4 antagonist -7.0, S1P3 antagonist -13.9, RAM network inh 13.8*, KCC2 mod -0.177, S1P4 agonist -0.4 and RAM 5-FOA 5.8.
Screening Cc1ccccc1/C=N/Nc1nc2ccccc2[nH]1 returned ROMK mod 1.82, S1P4 antagonist 15.0, S1P3 antagonist 1.2, RAM network inh -1.0 and S1P4 agonist -0.2.
For COc1ccc(-c2nnc(SC(C)C(=O)Nc3cccc(Cl)c3)o2)cc1 (centres undefined) the results were ROMK mod -0.0753, S1P4 antagonist -23.4, S1P3 antagonist 30.3, RAM network inh 14.6*, S1P4 agonist 0.3 and RAM 5-FOA 1.7.
For CCN(CC)S(=O)(=O)c1cccc(-c2nnc(SCCOc3ccccc3)o2)c1 the results were ROMK mod -1.4, S1P4 antagonist 3.9, S1P3 antagonist -50.8, RAM network inh 13.2*, S1P4 agonist -0.2 and RAM 5-FOA 3.1.
Screening CCOc1ccc(NC(=S)NC(C)c2cccs2)cc1 (centres undefined) returned ROMK mod 0.389, S1P4 antagonist -1.9, S1P3 antagonist 7.6, RAM network inh 0.1, KCC2 mod 0.874 and S1P4 agonist 0.3.
`CCCCNC(=O)c1c(N)n(/N=C/c2ccccn2)c2nc3ccccc3nc12` gave ROMK mod -0.0678, S1P4 antagonist -11.2, RAM network inh 0.4 and S1P4 agonist 0.9.
For Cn1c(-c2ccc(F)cc2)cnc1SCC(=O)N1CCCc2ccccc21 the results were ROMK mod -1.87, S1P4 antagonist -15.7, S1P3 antagonist -2.2, RAM network inh 0.3, KCC2 mod -3.37 and S1P4 agonist -0.2.
Screening O=C(/C=C/c1cccc([N+](=O)[O-])c1)NCCSCc1ccc(Cl)cc1Cl returned ROMK mod 0.2, S1P4 antagonist -13.8, S1P3 antagonist 4.7, RAM network inh 11.8*, KCC2 mod -1.36, S1P4 agonist 0.5 and RAM 5-FOA 2.7.
O=C(N/N=C/c1cc(Br)c(Br)o1)c1cccnc1 was read as S1P4 antagonist -16.4, S1P3 antagonist 17.6, RAM network inh 4.4, KCC2 mod 0.471 and S1P4 agonist 0.8.
